G9a block – qHTS Assay for Inhibitors of Histone Lysine Methyltransferase G9a. 350,000 tested, 8.8% active. Potency, µM (titrated, usually from 102 µM), usual class: inhibitors. G9a H3K9 monomethylation, AlphaScreen, 2 h. Histone-lysine N-methyltransferase EHMT2 (Homo sapiens), Q96KQ7; further: nearly all actives have a fitted effect of over 75% in size
Target sequence (Q96KQ7 913-1193 limits assumed): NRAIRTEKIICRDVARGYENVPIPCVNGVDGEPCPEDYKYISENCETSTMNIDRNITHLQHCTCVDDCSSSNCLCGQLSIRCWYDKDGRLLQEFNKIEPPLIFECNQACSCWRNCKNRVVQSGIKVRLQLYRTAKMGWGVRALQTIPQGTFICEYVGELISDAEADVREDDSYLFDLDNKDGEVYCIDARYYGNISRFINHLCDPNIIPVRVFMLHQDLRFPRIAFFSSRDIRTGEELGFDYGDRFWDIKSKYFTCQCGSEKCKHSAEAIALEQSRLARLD
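Quantitative HTS format: methyltransferase activity on a biotin-tagged H3K9 peptide is measured by AlphaScreen, using a rabbit anti-monomethyl-H3K9 antibody with streptavidin donor and anti-IgG acceptor beads. Final levels are 20 nM enzyme, 500 nM peptide, 20 uM SAM; 2 h RT.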
JMJD2A Tudor – qHTS Assay for Inhibitors of JMJD2A-Tudor Domain. AlphaScreen JMJD2A-Tudor / H3K4me3 peptide binding. 390,000 tested, 4.4% active. Potency, µM (top dose mostly 114 µM), most hits filed as inhibitors. Lysine-specific demethylase 4A (Homo sapiens), O75164; further: nearly all actives have a fitted effect of over 50% in size
TDP1 block – qHTS Assay for Inhibitors of Tyrosyl-DNA Phosphodiesterase (TDP1); 350,000 tested, 0.28% active; Tyrosyl-DNA phosphodiesterase 1 (Homo sapiens), Q9NUW8; recombinant TDP1, AlphaScreen DNA substrate cleavage; Potency, µM (titrated, usually from 130 µM), most hits filed as inhibitors; further: nearly all actives have a fitted effect of over 40% in size
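Here, a 5' biotin and 3' phosphotyrosine-FITC DNA oligonucleotide reports Tdp1 activity: intact substrate bridges AlphaScreen beads, while cleavage leaves a 3' phosphate and drops signal. All incubations at room temperature.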
HP1b binding inh – HTS for Inhibitors of HP1-beta Chromodomain Interactions with Methylated Histone Tails; AlphaScreen HP1-beta / biotin-H3K9me3 peptide binding; Chromobox protein homolog 1 (Homo sapiens), P83916; Potency, µM (highest dose often 114 µM), usual class: inhibitors; AID 540317, 2011; 390,000 tested, 0.56% active; further: nearly all actives have a fitted effect of over 70% in size
Target sequence (P83916 whole entry, looked up): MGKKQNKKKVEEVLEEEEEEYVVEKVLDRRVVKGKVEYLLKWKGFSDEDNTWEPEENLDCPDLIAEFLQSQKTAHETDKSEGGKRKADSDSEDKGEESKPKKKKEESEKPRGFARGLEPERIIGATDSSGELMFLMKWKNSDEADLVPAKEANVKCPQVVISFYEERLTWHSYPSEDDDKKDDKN
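AlphaScreen: HP1-beta (50 nM) preformed 30 min with biotin-H3(1-18)K9me3 peptide (50 nM) in PBS pH 7.4, 0.01% Tween-20. Compound added for 30 min at RT, then streptavidin donor/nickel chelate acceptor beads (10 ug/mL) for 30 min.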
BAZ2B inh – qHTS Assay for Inhibitors of BAZ2B; Bromodomain adjacent to zinc finger domain protein 2B (Homo sapiens), Q9UIF8; AlphaScreen BAZ2B-H3K14Ac peptide displacement; Potency, µM (highest dose often 114 µM), usual class: inhibitors; 360,000 tested, 4.4% active; further: nearly all actives have a fitted effect of over 60% in size
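BAZ2B 50 nM plus b-H3(5-23)K14Ac 50 nM, PBS pH 7.4/0.01% Tween-20, 30 min RT; compound added (max 110 uM), 30 min RT; streptavidin donor/Ni-chelate acceptor beads 10 ug/mL final, 20 min dark; AlphaScreen read.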
Sfp inh – qHTS Assay for Inhibitors of Bacillus subtilis Sfp phosphopantetheinyl transferase (PPTase); Biochemical Sfp PPTase activity, qHTS; Potency, µM, usual class: inhibitors; 310,000 tested, 3.5% active;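 further: the enzyme is Sfp with the accession as filed and its product quenches rhodamine fluorescence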
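Reaction rates are the 30-min fluorescence difference (ex 525, em 598 nm) in wells containing 15 nM Sfp, 5 uM rhodamine-CoA and 12.5 uM BHQ-2-YbbR at pH 7.6 with 10 mM MgCl2.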
A number is an active result; n = inactive; u = inconclusive; x = not tested or not shown; [ ] = dose if it differs, or a comment. Rows were chosen to be rich in hits. Some 12% of all compounds tested hit in one or more screens of this group. The call rests on the fitted dose curve; in most records, active means well fitted curve in the direction sought with a large enough effect; inconclusive means small, poorly fitted or top-dose-only effect, or another doubt; inactive means no such curve, though single readings can be large; an effect the other way counts as inactive or inconclusive.

SMILES	G9a block	JMJD2A Tudor	TDP1 block	HP1b binding inh	BAZ2B inh	Sfp inh
O=C(OCC(=O)N1CCN(C(=O)c2ccco2)CC1)c1cc(-c2cccc(Br)c2)nc2ccccc12	14.1µM	n	n	n	n	n
COc1ccc(N2CCN(S(=O)(=O)CCNC(=O)COc3ccccc3OC)CC2)cc1	u	n	n	n	n	n
COc1cccc(/C(C)=N/Nc2ccc(S(=O)(=O)N3CCCCC3)cn2)c1	n[12.7 µM]	n	n	n	n	x
COc1ccc(C2NC(=O)N(C)C3=C2C(=O)N(c2ccc(Br)cc2)C3)cc1 (centres undefined)	n	n	n	n	n	x
CCN(CC)CCCNC(=O)c1c(C)oc2ncnc(N3CCOCC3)c12	n	n	n	n	n	x
CCOC(=O)C1(CCCc2ccccc2)CCN(Cc2ccn[nH]2)CC1	50µM	n	x	n	n	n
c1ccc(Nc2ncnc3[nH]ncc23)cc1	50.1µM	n	x	n	n	n
CC(=O)Nc1ncc2c(n1)CC(c1ccco1)CC2=O (centres undefined)	n	n	x	n	n	n
C/C=C/c1cc(CN2CCN(c3ccc(OC)cc3)CC2)c(O)c(OC)c1	35µM	45µM	n	45µM	28µM	n
Cc1scc(-c2n[nH]c(=S)n2C(C)c2ccccc2)c1C (centres undefined)	2µM	79µM	n	n	u	n
Cc1ccc(-c2nc(C(=O)NCc3ccc(Cl)cc3)c3n2CCCCC3)cc1	n	n	n	n	n	x
CCOc1ccc(NC(=O)c2sc(-n3nc(C)c(CCC(C)C)c3C)nc2C)cc1	n	n	n	n	n	x
CC[N+]1=C(C)C(C)(C)c2cc(C)ccc21	u	n[11.4 µM]	n	n	45µM	n
CC[N+](C)(CC)CC(=O)OCC1C(C)C=C(C)CC1C (centres undefined)	u	u	x	n	n	89.1µM
N#CC1=C(N)NC(SCC(=O)O)=C(C#N)C12CCCC2	35µM	n	n	n	n	56µM
Cc1cc(C)c(OCC(=O)Nc2ccccc2N2CCCCC2)c(C)c1	n	n	n	n	n	x
CC(=O)Nc1ccc(S(=O)(=O)N2CCC(C(=O)NC3CCCC3)CC2)cc1	n	n	n	n	n	n
Cc1ccc(CN(C)c2nc(-c3cccnc3)nc3ccccc23)o1	40µM	n	n	n	n	n
COc1cc(/C=C2\SC(N3CCc4ccccc4C3)=NC2=O)cc(OC)c1OC	u	n	n	n	n	u
CCCOc1ccc(N2C(=O)CC(NCC(=O)OCC)C2=O)cc1 (centres undefined)	x	n	x	n	x	x
COC(=O)c1ccc2c(=O)n(CCN3CCOCC3)c(SCC(=O)Nc3ccc(OC)cc3OC)nc2c1	n	45µM	n	u	n	n
COc1ccc(C(=O)Nc2cc(C(C)=O)c(C)oc2=O)cc1	35µM	n	n	n	n	u
Cc1cc(OCc2cc(C(=O)N(C)CCc3cnn(C)c3)no2)cc(C)c1Cl	x	n	n	n	n	n
